High-throughput results deposited in PubChem BioAssay by Corson Lab, School of Medicine, Indiana University.
FECH inh: human FECH heme synthesis enzyme inhibition; 3.3% of 20,000 active; purified FECH, Ni-mesoporphyrin absorbance 550 nm; calls only at 10 µM (by protocol); AID 1671448;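 active = enzyme reaction rate more than 3 SD below the solvent-only control wells on the same plate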;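 also: lower slope than DMSO wells means FECH inhibition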
Target sequence (P22830 whole entry, looked up): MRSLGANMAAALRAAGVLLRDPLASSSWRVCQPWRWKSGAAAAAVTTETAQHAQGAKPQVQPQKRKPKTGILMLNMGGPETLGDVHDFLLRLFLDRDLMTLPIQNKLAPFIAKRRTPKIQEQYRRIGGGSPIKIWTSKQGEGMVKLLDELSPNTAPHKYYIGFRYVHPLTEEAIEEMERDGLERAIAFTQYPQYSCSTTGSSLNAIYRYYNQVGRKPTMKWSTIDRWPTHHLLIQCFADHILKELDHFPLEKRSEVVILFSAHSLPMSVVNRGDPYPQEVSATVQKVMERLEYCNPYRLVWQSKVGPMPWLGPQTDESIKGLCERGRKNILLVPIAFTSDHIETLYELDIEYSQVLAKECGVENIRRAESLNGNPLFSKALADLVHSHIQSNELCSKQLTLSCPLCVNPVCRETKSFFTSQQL
An asterisk follows results filed as active; i = inactive; + = active, no number. The entries come from a sample that favours hits as a whole.

SMILES	FECH inh
Cc1ccn2cc(CNC(=O)c3nn(C)c4c3CCCC4)nc2c1	i
CCc1ccc(NC(=O)Cn2c(=O)n(CC3CCC(C(=O)NC)CC3)c(=O)c3sccc32)cc1 (configuration not stated)	i
COC(=O)c1ccc2c(c1)nc(N1C[C@@H]3C[C@H](C1)[C@@H]1CCCC(=O)N1C3)n2C	i
Cc1cccc(N(CC(=O)NCCN2CCNC2=O)S(C)(=O)=O)c1	+
CCOC(=O)c1ccccc1NC(=O)CN1CCN(Cc2ccc(C)cc2)S1(=O)=O	i
COc1ccc(C(=O)Nc2nc3n(n2)C(c2ccccc2)C=C(c2ccccc2)N3)cc1OC (configuration not stated)	+
CCc1cc(CN(C)C(=O)CN2CCOc3ccccc3C2)on1	i
Cc1ccc(N2CCCS2(=O)=O)cc1NC(=O)COc1ccc(Cl)cc1	i
CCn1c(=O)c2sccc2n2c(CCC(=O)NCCc3ccc(S(N)(=O)=O)cc3)nnc12	i
COc1cc(NC(=O)CSc2cc(Oc3cc(C)cc(C)c3)ncn2)cc(OC)c1	+
CC(=O)N(C)c1ccc(NC(=O)CN2CCC(O)(c3ccccc3C)C2)cc1 (configuration not stated)	i
CCOC(=O)Cn1c(=O)n(-c2ccc(C)c(C)c2)c2nc(-c3ccc(OCC)cc3)nc(C(N)=O)c21	i
Cc1ccc(C2=CC(c3ccc(F)cc3)n3nc(NS(=O)(=O)c4ccc(C)cc4)nc3N2)cc1 (configuration not stated)	i
COc1ccccc1NC(=O)CCn1cnc(-c2ccccc2)c1-c1ccco1	i
COc1cc(OC)c(NC(=O)NCCc2nc3cccnc3n2C2CCCCC2)cc1Cl	i
Cc1ccc(C(=O)Nc2ccccc2SCc2cc(=O)n3c(ncn3C(C)C)n2)cc1F	i
CC(=O)N1c2ccccc2CC1C(=O)NCCc1ccc(S(N)(=O)=O)cc1 (configuration not stated)	i
O=C(CN1C(=O)c2cccnc2Sc2ccccc21)NCCc1ccco1	i
CCOc1ccnc(N2CCN(Cc3ncccc3C)CC2)n1	i
Cn1c(=O)c(C(=O)Nc2ccc(Oc3ccc(Cl)cc3)cc2)nc2ccccc21	+
CCOc1ccccc1NC(=O)CN1c2ccc(C(C)C)cc2-c2ccccc2S1(=O)=O	+
COc1ccccc1CNC(=O)CN(C)Cc1c(C)nn(C)c1C	i
CCc1nc(SCC(=O)N2CC[C@@H](c3sccc3C)[C@H](O)C2)n[nH]1	i
Cc1nc(CN2CCC(Cc3ccc(F)cc3)CC2)co1	i
COc1ccc(N2CCCS2(=O)=O)cc1NC(=O)c1cccc(OC)c1OC	i
SMILES	FECH inh
CCc1noc(CN(CC)C(=O)C(C)n2cnc3ccccc32)n1 (configuration not stated)	+
COc1cc(OC)c(Nc2c(-c3ccc4c(c3)CCCC4)c(=O)c2=O)cc1Cl	i
Cc1ccc(-c2cc(N3CCN(S(=O)(=O)c4c(C)noc4C)CC3)ncn2)cc1	i
CCCc1cc(=O)n2[nH]c(CNc3cccc(C(F)(F)F)c3)nc2n1	+
Cc1cccc(C(=O)Nc2nc3n(n2)C(c2ccccc2Cl)C=C(c2ccc(Cl)cc2)N3)c1 (configuration not stated)	i
CNc1nc(N2CCC(Cc3nnc(SC)n3C)CC2)nc2c1CCC2	+
O=S(=O)(c1c(Cl)nc2sccn12)N1CCn2cncc2C1	i
CN(Cc1cn[nH]c1-c1ccc(F)cc1)C(=O)c1cnc2ccccc2n1	i
CC(C)(C)CNC(=O)c1nc[nH]c1C(=O)N1CCC(O)(c2ccc(Cl)cc2)CC1	i
COc1ccc(CNC(=O)CN2CCCN(Cc3cccc(Cl)c3)S2(=O)=O)cc1	i
Cc1cc(C)n2nc(CN(C(=O)C3CCCCC3)c3cccc(Cl)c3)nc2n1	i
CCNC(=O)COc1nc(CC)nc2onc(-c3ccc(F)cc3)c12	+
COc1ccc(NC(=O)C2CCN(c3ccc(-c4ccc(F)cc4)nn3)CC2)c(OC)c1	i
CCN1C(SCC(=O)Nc2c(C)cccc2C)=NS(=O)(=O)c2ccccc21	+
Cc1[nH]ncc1CNC(=O)CC1CCN(S(=O)(=O)c2ccccc2)CC1	i
Cc1cccc(N(CC(=O)N(C)Cc2n[nH]c3c2CCCCC3)S(C)(=O)=O)c1	i
Cc1cc(NC(=O)c2ccc(F)c(F)c2)n(-c2ncnc3c2cnn3-c2cccc(C)c2C)n1	i
COc1ccc(NC(=O)CSc2cc(N3CCCCC3)ncn2)cc1OC	i
CCc1nc(-c2cc(S(N)(=O)=O)ccc2OC)no1	+
CC(=O)NCCc1cn(-c2ccc3c(c2)CCCN3C(C)=O)cn1	i
COc1cccc(SCC(=O)N2CCNCC2C(=O)NC2CC2)c1 (configuration not stated)	i
Cc1ccc(C(=O)Nc2cc(C)nn2-c2ncnc3c2cnn3-c2ccc(C)cc2C)cc1	i
COc1ccc(S(=O)(=O)N2CCC(n3c(C(F)(F)F)nc4cccnc43)CC2)cc1OC	+
CCc1c(C)nc2ncnn2c1Sc1ccccc1NC(=O)c1ccccc1C	i
CNC(=O)c1ccc(Cn2c(=O)c3cc(OC)c(OC)cc3n(CC(=O)NCC3CCCO3)c2=O)cc1 (configuration not stated)	+
SMILES	FECH inh
CCc1nnc(CN(C)c2ncc(C)c(N(C)C)n2)o1	i
CC(Cn1cncn1)n1ccnc1-c1cc2ccccc2[nH]c1=O (configuration not stated)	i
Cc1ccc(-c2nc3cccnc3n2CCNS(=O)(=O)c2ccccc2)cc1	i
O=C(Nc1ccc(F)cc1)N1CCC(n2cnc3cccnc32)CC1	i
CCc1cc(CN(C)C(=O)CN2C(=O)c3ccccc3C2=O)on1	+
COc1ccc(N2C(=O)CCS2(=O)=O)cc1S(=O)(=O)NC1CCCCC1	i
Cc1ccsc1CN(C)CCCn1cccn1	i
CNC(=O)c1ccc(Cn2c(=O)c3cc(OC)c(OC)cc3n(CC(=O)NCCC(C)C)c2=O)cc1	+
COc1ccc(OCC(=O)Nc2cccc(OCc3cc(=O)n4cc(Cl)ccc4n3)c2)cc1	i
CCCS(=O)(=O)N1CCC(n2c(COC)nc3cccnc32)CC1	i
Cc1ccc(C)c(NC(=O)N2CCC(n3cnc4cccnc43)CC2)c1	i
Cc1cccc(NC(=O)c2ccc(CNc3nc4nc(C)cc(=O)n4[nH]3)cc2)c1	i
CCCNC(=O)c1[nH]cnc1C(=O)NC(c1ccccc1)c1ccccc1	i
CC(=O)N1c2ccc(S(=O)(=O)N3CCCCC3)cc2CC1C(=O)NCCCN1CCCC1 (configuration not stated)	i
Cc1ccc(Nc2cc(C)nc(Nc3ccc(NC(=O)CCC4CCCCC4)cc3)n2)cc1	i
COc1ccccc1CNC(=O)c1[nH]cnc1C(=O)NCC1CC1	i
CCC(=O)Nc1nc2n(n1)C(c1c(F)cccc1Cl)C=C(c1ccccc1)N2 (configuration not stated)	+
C[C@@H]1CN(CCC(=O)NCCC2CN(C)CCO2)C[C@H](C)O1 (some centres not stated)	i
COc1ccc(S(=O)(=O)Nc2cnc(N(C)Cc3ccccc3)c(C(=O)O)c2)cc1Cl	i
Cc1ccc(-c2nc(CSc3nc4c(c(=O)[nH]3)CCCC4)c(C)o2)cc1	i
CC(c1cccnc1)N(C)Cc1cn[nH]c1C(=O)O (configuration not stated)	i
O=C(c1cncc(-c2ccc(F)cc2Cl)n1)N1CCCCC1	i
O=C(CN1CCN(Cc2ccc(F)cc2Cl)S1(=O)=O)Nc1ccccc1Cl	i
Cc1ccc(-c2cn[nH]c2C2CCCN(C(=O)C(=O)c3ccco3)C2)cc1 (configuration not stated)	i
CCOC(=O)Cn1c(=O)n(-c2ccc(C)c(C)c2)c2nc(-c3cccs3)nc(C(N)=O)c21	i
